The target in assay [1] is Rap guanine nucleotide exchange factor 3 (Homo sapiens) (UniProt O95398). Description: Confirmatory qHTS for agonist of cAMP-regulated guanine nucleotide exchange factor 3 (EPAC1) (AID 1645881).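 Further: EPAC1 catalysed release of BODIPY-GDP from Rap1B seen as fluorescence loss; 100% = effect of cAMP agonist control; nearly all actives have a fitted effect of over 75% in size.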 For orientation: Quantitative high-throughput screening tests each substance at several concentrations.
The target of assay [2] is Rap guanine nucleotide exchange factor 4 (Homo sapiens) (UniProt Q8WZA2). Description: Confirmatory qHTS for agonist of cAMP-regulated guanine nucleotide exchange factor 4 (EPAC2) (AID 1645884).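 Further: nucleotide exchange releases bodipy-GDP from Rap1 and this lowers its fluorescence; on the % scale 0 is the no-effect control and ±100 the full control effect; nearly all actives have a fitted effect of over 65% in size.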
For assay [3] the target is unchanged. Nature of the assay: Confirmatory qHTS for antagonist of cAMP-regulated guanine nucleotide exchange factor 4 (EPAC2) (AID 1645885). Further: nearly all actives have a fitted effect of over 25% in size. Further: potency means the concentration at half of the fitted maximal effect. On activity change, negative = inhibition: on the % scale 0 is the no-effect control and ±100 the full control effect.
In assay [4] the target is Rap guanine nucleotide exchange factor 3 (Homo sapiens) (UniProt O95398). Description: Counterscreen qHTS for antagonist of cAMP-regulated guanine nucleotide exchange factor 3 (EPAC1) (AID 1645888).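 Further: fluorescence loss as bound BODIPY-GDP is released from Rap1B; % of control where 0% means no effect.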 A digest of the protocol:
(§1)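 Measured: fluorescence of BODIPY-GDP bound to Rap1B, which falls as exchange proceeds. Conditions include 50 uM competing GDP, 5 and 30 min reads, and a later cAMP challenge for antagonist detection.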

Assay [5] has the same target. Description: Counterscreen qHTS for agonist of cAMP-regulated guanine nucleotide exchange factor 3 (EPAC1) (AID 1645889). Further: nearly all actives have a fitted effect of over 40% in size. Further: potency means the concentration at half of the fitted maximal effect. On activation: % of control where 0% means no effect. A digest of the protocol: as §1
On the technique in general: A counterscreen serves to expose hits that act by an unwanted route or on another target.

SMILES strings stand for the structures. Where “and” joins values, the source holds several entries; their conditions need not be identical. Identical values can stand only once. Results filed as inconclusive are left out. Unmarked numbers belong to inactive results. Calls of active or inactive are those of the source. The call rests on the fitted dose curve; in most records, active means well fitted curve in the direction sought with a large enough effect; inconclusive means small, poorly fitted or top-dose-only effect, or another doubt; inactive means no such curve, though single readings can be large; an effect the other way counts as inactive or inconclusive.

The values that follow come from PubChem BioAssay (NCATS).

Sequence of Rap guanine nucleotide exchange factor 3 (Homo sapiens) (O95398 whole entry, looked up): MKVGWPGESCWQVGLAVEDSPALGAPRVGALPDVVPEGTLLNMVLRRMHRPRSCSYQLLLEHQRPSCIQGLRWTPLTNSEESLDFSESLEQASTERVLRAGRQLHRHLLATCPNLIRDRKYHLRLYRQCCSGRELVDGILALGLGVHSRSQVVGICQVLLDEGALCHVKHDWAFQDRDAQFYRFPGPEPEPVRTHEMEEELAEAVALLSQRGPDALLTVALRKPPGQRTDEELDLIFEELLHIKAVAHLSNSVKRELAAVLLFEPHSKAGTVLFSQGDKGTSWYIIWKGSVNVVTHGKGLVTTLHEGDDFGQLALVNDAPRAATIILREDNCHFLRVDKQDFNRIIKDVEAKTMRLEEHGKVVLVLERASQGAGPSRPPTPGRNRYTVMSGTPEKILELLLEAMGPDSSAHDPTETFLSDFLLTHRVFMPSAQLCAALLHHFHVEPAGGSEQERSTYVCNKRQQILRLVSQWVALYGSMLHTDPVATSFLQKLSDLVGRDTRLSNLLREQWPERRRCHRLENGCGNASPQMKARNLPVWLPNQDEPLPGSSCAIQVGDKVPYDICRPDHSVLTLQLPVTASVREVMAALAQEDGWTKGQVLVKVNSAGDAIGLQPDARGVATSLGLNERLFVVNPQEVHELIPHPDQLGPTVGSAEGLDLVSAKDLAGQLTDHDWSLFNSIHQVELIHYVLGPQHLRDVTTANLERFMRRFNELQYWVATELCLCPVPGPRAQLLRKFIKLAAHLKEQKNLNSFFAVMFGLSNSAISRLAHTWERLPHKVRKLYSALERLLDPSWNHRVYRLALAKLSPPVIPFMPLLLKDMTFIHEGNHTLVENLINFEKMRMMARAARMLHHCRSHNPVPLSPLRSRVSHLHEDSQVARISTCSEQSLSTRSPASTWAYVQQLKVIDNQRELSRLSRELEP
Sequence of Rap guanine nucleotide exchange factor 4 (Homo sapiens) (Q8WZA2 whole entry, looked up): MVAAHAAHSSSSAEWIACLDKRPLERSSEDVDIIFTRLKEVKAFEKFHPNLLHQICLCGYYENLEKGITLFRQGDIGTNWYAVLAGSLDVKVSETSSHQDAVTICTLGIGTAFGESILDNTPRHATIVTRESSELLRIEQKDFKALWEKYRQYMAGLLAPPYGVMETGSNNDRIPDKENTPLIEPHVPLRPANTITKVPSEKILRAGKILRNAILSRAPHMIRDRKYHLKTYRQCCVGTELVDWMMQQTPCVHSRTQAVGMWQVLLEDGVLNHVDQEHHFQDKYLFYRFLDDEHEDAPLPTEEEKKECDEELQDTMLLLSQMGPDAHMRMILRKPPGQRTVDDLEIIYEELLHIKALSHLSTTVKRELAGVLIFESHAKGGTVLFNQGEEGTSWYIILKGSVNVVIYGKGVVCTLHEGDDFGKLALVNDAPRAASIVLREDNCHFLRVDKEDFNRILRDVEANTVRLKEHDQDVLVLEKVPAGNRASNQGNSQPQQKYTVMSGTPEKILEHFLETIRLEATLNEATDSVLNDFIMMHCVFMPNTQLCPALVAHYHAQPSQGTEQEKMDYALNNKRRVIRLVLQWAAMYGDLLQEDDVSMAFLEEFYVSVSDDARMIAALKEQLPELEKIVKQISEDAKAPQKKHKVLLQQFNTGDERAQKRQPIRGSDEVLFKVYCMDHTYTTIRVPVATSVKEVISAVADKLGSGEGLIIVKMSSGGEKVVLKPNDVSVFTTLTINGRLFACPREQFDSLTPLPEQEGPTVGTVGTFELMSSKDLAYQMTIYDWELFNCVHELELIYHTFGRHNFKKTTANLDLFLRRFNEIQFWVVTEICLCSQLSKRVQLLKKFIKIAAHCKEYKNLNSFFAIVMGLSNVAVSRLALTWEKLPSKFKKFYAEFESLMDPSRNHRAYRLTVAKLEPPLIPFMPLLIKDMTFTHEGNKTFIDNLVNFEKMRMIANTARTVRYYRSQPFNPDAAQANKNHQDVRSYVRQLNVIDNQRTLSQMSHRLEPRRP

`CCc1cc(-c2n[nH]c(C)c2-c2nc(C)cs2)c(O)cc1OC`: the Potency result in assay [1] and in assay [3] was “inactive” in each case. The activation in assay [2] is 5.22% [at 17.1 µM, percent relative to cAMP agonist control]; in assay [5], 34.8% [at 30.8 µM]. Further, the activity change, negative = inhibition in assay [4] is -17% [at 30.8 µM].

Regarding `CC(C)CC1C(=O)N(Cc2cn(Cc3ccco3)nn2)CCS(=O)(=O)N1Cc1ccc(-c2ccccc2)cc1` (stereo not given), the Potency result in assay [1], in assay [2], in assay [4] and in assay [5] was “inactive” in each case. Also, the Potency in assay [3] was 19 µM (active).

Take `CCOc1cccc(CNc2ccc(O)cc2)c1OCc1ccccc1Cl`: the Potency result in assay [1], in assay [2], in assay [3] and in assay [4] was “inactive” throughout. Also, the Potency in assay [5] is 44.7 nM (active) and 79.4 µM (active).

`OC(c1ccc(F)c(F)c1)c1nc(-c2csc3ccccc23)cs1` (stereo not given): the Potency entry in assay [1] and in assay [3] was “inactive” in each case. The activation in assay [2] is 3.04% [at 17.1 µM, percent relative to cAMP agonist control]; in assay [5] it was 2.58% [at 30.8 µM]. Moreover, in assay [4], the activity change, negative = inhibition was -0.286% [at 30.8 µM].

Turning to `Cc1ccc(-c2ccc(CN3C(CC(C)C)C(=O)N(Cc4cn(CCC5OCCO5)nn4)CCS3(=O)=O)cc2)cc1` (stereo not given), the Potency entry in assay [1], in assay [2], in assay [3], in assay [4] and in assay [5] was “inactive” in each case.

Take `CCc1cccc(NC(=O)COC(=O)/C=C/c2cccs2)c1`: the Potency result in assay [1], in assay [2], in assay [3], in assay [4] and in assay [5] was “inactive” throughout.

For the compound `COc1cc(/C=C2\SC(=O)N(CC(=O)Nc3ccc(C)cc3)C2=O)cc(Cl)c1OCC(=O)O`, the Potency entry in assay [1], in assay [2], in assay [3], in assay [4] and in assay [5] was “inactive” throughout.

Turning to `O=C(Cc1ccc(Cl)cc1)N/N=C/c1ccc(O)c(O)c1`, the Potency result in assay [1], in assay [2], in assay [3], in assay [4] and in assay [5] was “inactive” each time.

On to `CCC1(c2ccccc2)SCC(c2ccccc2)=NC1=O` (stereo not given), for which the Potency entry in assay [1], in assay [2], in assay [3], in assay [4] and in assay [5] was “inactive” throughout.

For `Cc1ccc(-c2nc3ccc(C)cn3c2Cc2ccccc2C(F)(F)F)cc1`, the Potency result in assay [1], in assay [2], in assay [3], in assay [4] and in assay [5] was “inactive” throughout.

In the case of `CCOc1ccc(S(=O)(=O)Nc2cc(NS(=O)(=O)c3ccc(OCC)cc3)cc(C(=O)O)c2)cc1`, the Potency result in assay [1], in assay [2], in assay [3], in assay [4] and in assay [5] was “inactive” each time.

Regarding `COc1ccc(C(CNC(=O)c2cccc(S(=O)(=O)Nc3ccc(C)cc3)c2)N2CCOCC2)cc1` (stereo not given), the Potency entry in assay [1], in assay [2], in assay [3], in assay [4] and in assay [5] was “inactive” in each case.

For `Cc1ccc(C(=O)c2no[n+]([O-])c2C(=O)c2ccc(C)cc2)cc1`, the Potency result in assay [1], in assay [2], in assay [3], in assay [4] and in assay [5] was “inactive” each time.

As to `O=C(O)C1CC(c2ccc(F)cc2)=NO1` (stereo not given), the Potency result in assay [1] and in assay [3] was “inactive” in each case. Moreover, the activation in assay [2] was -14.9% [at 17.1 µM, percent relative to cAMP agonist control]; in assay [5] it was 21.8% [at 30.8 µM]. In addition, in assay [4], the activity change, negative = inhibition was -15.4% [at 30.8 µM].

Take `Cc1c(C(=O)OCC(C)C)[nH]c2c1C(=O)CC(c1ccco1)C2` (stereo not given): the Potency result in assay [1], in assay [2], in assay [3], in assay [4] and in assay [5] was “inactive” each time.

`Cc1nn(-c2ccccc2)c(Cl)c1/C=C1\SC(=S)N(CCCCCC(=O)O)C1=O`: the Potency result in assay [1] and in assay [3] was “inactive” throughout. Besides, the activation is -0.0903% [at 17.1 µM, percent relative to cAMP agonist control] in assay [2] and 22.3% [at 30.8 µM] in assay [5]. Besides, in assay [4], the activity change, negative = inhibition was -15.3% [at 30.8 µM].

For the compound `CC1(C(=O)NS(=O)(=O)c2ccc(Cl)cc2)CCN1C(=O)C1(c2ccccc2)CCCC1` (stereo not given), the Potency result in assay [1], in assay [2], in assay [3], in assay [4] and in assay [5] was “inactive” throughout.

On to `COc1ccccc1N1CCN(CC(O)COc2ccc(C)cc2C(C)(C)C)CC1` (stereo not given), for which the Potency result in assay [1], in assay [2], in assay [3], in assay [4] and in assay [5] was “inactive” throughout.

With `COc1ccc(/C=N\Nc2ccc([N+](=O)[O-])cc2)c(C(=O)O)c1OC`, the Potency result in assay [1], in assay [2], in assay [3], in assay [4] and in assay [5] was “inactive” each time.

Take `CC(=O)Nc1ccc(NC(=O)CNC(=O)COc2ccccc2)cc1`: the Potency entry in assay [1] and in assay [3] was “inactive” throughout. In addition, the activation was 14.1% [at 17.1 µM, percent relative to cAMP agonist control] in assay [2] and -0.338% [at 30.8 µM] in assay [5]. For the same compound, the activity change, negative = inhibition in assay [4] is 1.2% [at 30.8 µM].

Turning to `O=c1c2ccccc2c(C=Nc2ccc(O)cc2)c(O)n1Cc1ccccc1`, the Potency entry in assay [1] and in assay [3] was “inactive” each time. Further, the activation in assay [2] is 1.98% [at 17.1 µM, percent relative to cAMP agonist control]; in assay [5], 1.81% [at 30.8 µM]. For the same compound, in assay [4], the activity change, negative = inhibition was -7.68% [at 30.8 µM].
